Here are results for 77 compounds from PubChem BioAssay AID624263 (National Center for Advancing Translational Sciences (NCATS), 2012).

Among all 410,000 compounds or so, about 820 (0.2%) were called active. About 2% were inconclusive and are not listed. The list comes from a sample in which actives are over-represented; it also holds similar structures and randomly drawn compounds. Values without a mark were called inactive. The call rests on the fitted dose curve; in most records, active means well fitted activation curve with a large enough effect; inconclusive means small, poorly fitted or top-dose-only effect; inactive means flat fitted curve, though single readings scatter; cell line not stated here.
Potency means the concentration at half of the fitted maximal effect.

This assay is described as follows: A Quantitative High throughput Screen to Identify Chemical Modulators of PINK1 Expression. Further: nearly all actives have a fitted effect of over 65% in size. On activation (PINK1 increase): % of control where 0% means no effect. As to conditions: PINK1 immunofluorescence, high-content cytometry, 24 h; series mostly up to 76.6 µM; activation (PINK1 increase): at the top concentration. An outline of the steps:
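Decision-based qHTS: stable cells, 24 h exposure to five compound concentrations, CCCP as control. Fixed cells stained for PINK1 plus nuclear, mitochondrial and cell markers, cytometer read.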
Regarding `Cc1cccc(CNC(=O)c2cnn(-c3nccc(-c4ccccc4F)n3)c2C2CC2)n1`, the “activation (PINK1 increase)” value is -0.292%.
Consider `O=C(NCCCNc1ccc([N+](=O)[O-])cc1Cl)c1ccccc1F`, for which the “activation (PINK1 increase)” value was -0.842%.
Turning to `CSc1nsc(NC(=O)Nc2ccccc2)n1`, the Potency is 22.4 µM (active).
With `CC(=O)c1ccc(F)c(-c2cc(C)cc3c2OC(CNC(=O)Cc2c[nH]c4ccccc24)C3)c1` (configuration not stated), the “activation (PINK1 increase)” value was -0.04%.
The same measure, in the same setting: then `COc1ccc(OC)c2sc(N3CCN(C(=O)C4COc5ccccc5O4)CC3)nc12` (configuration not stated), with -0.0279%.
Still for that read-out and setting: then `COCCN1CCN(C(=O)c2sc3ncnc(NCC4CCCO4)c3c2C)CC1` (configuration not stated), with 0.389%; and `CCN(CC)c1ccc(/C=C/c2c(C)cnc3ccc(C)cc23)cc1`, with 3.71%.
Same read-out and setting: then `N#Cc1cccc(-c2ccc3ncnc(NCc4cccs4)c3c2)c1`, with -0.262%; and `CN(C)c1ccc(CN2CCOc3ccc(CN4CCC(O)(c5cccnc5)CC4)cc3C2)cc1`, with -0.177%.
For the compound `O=c1c2ccccc2nc2n1C1(CCCCC1)Cc1ccccc1-2`, the Potency was 4.47 µM (active).
On to `CCCCn1c(SCC(=O)NCCc2ccc(OC)c(OC)c2)nc2c1c(=O)n(C)c(=O)n2C`, for which the Potency is 3.98 µM (active).
On to `Cc1cnc(-n2ncc(C(=O)N3CCN(C(C)C)CC3)c2-c2ccco2)nc1-c1ccc(F)cc1`, for which the “activation (PINK1 increase)” value was 1.72%.
For `O=C1COc2ccc(-c3csc(-c4ccc(Cl)cc4)n3)cc2N1`, the “activation (PINK1 increase)” value was 5.95%.
Still for that read-out and setting: then `CC(=O)c1cccc(NC(=O)CSc2nc3c(c(=O)[nH]2)CCC3)c1`, with 1.26%; and `CC(O)(COc1ccccc1)c1ccc2c(c1)CN(Cc1cn[nH]c1-c1ccc(F)cc1)CCO2` (configuration not stated), with -0.0916%; and `O=[N+]([O-])c1ccccc1N/N=C1\CCc2ccccc21`, with 1.04%.
With `COc1ccc2c(c1)NC(=O)C2CC(=O)N1CCOc2c(cc(-c3cnc4ccccc4c3)cc2OC)C1` (configuration not stated), the “activation (PINK1 increase)” value was 1.57%.
In the case of `COc1ccccc1C(=O)N[C@@H]1c2ccccc2C2(CCN(Cc3nc(C(C)C)cs3)CC2)[C@H]1O`, the “activation (PINK1 increase)” value was -1.21%.
With `COC(=O)[C@@H]1C[C@H](NC(=O)c2ccccc2C(F)(F)F)CN1Cc1cccc(O)c1`, the “activation (PINK1 increase)” value is 0.0682%.
As for `O=C(Nc1ccc2ccccc2c1)Nc1ccc2snnc2c1`, the Potency was 44.7 µM (active).
As for `O=C(NCCN1CCOCC1)c1cnn(-c2nccc(-c3cccs3)n2)c1C1CC1`, the “activation (PINK1 increase)” value is 1.85%.
Still for that read-out and setting: the same measure for `CCOC(=O)N1CCN(Cc2ccc3c(c2)CN(C(=O)c2cccc(-n4cccn4)c2)CCO3)CC1`: -0.805%.
Same read-out and setting: the same measure for `COc1cc(=O)n2c(c1C(=O)NC(C)c1ccco1)CCN(Cc1cc(C)cc(C)c1)CC2` (configuration not stated): 0.333%; for `O=C(Nc1ccc(N2CCN(C(=O)c3ccccc3)CC2)c(Cl)c1)c1cccnc1`: -3.19%.
On the same count and under the same terms, then `CCc1cccc(NC(=S)N(CCN(C)C)C2CCN(C(C)C)CC2)c1`, with -1.23%.
On to `Cc1ncc2c(c1CNS(=O)(=O)N(C)C)CCN(C(=O)c1ccccc1F)C2`, for which the “activation (PINK1 increase)” value is -0.0214%.
For the compound `CCOC(=O)c1c(NC(=O)/C=C/c2ccc(OC)cc2)sc2c1CCC(C)C2` (configuration not stated), the “activation (PINK1 increase)” value is 0.453%.
As for `Cc1ccc(C)c(NC(=S)NCC(c2cccnc2)N2CCOCC2)c1` (configuration not stated), the “activation (PINK1 increase)” value was -1.64%.
As to `C=CCN(CC=C)S(=O)(=O)c1ccc(C(=O)Nc2sc3c(c2C(N)=O)CCCCC3)cc1`, the Potency was 10 µM (active).
For the compound `O=C(Nc1ncc([N+](=O)[O-])s1)C1COc2ccccc2O1` (configuration not stated), the Potency was 44.7 µM (active).
With `CCC(=O)Nc1cccc(NC(=O)CSc2nnc(-c3ccc(NS(C)(=O)=O)cc3)n2C)c1`, the “activation (PINK1 increase)” value is -1.24%.
In the case of `COc1ccc(C2=NOC(C(=O)NCc3ccco3)C2)cc1OC` (configuration not stated), the Potency was 12.6 µM (active).
For `CC(=O)Nc1cc(C(=O)N2CCc3c(Cl)cccc3C2)cc2ncn(CCc3ccccn3)c12`, the “activation (PINK1 increase)” value was -0.966%.
Consider `C=C1C=C(C)n2ncc(C(=O)Nc3ccccc3O)c2N1`, for which the “activation (PINK1 increase)” value was 1.83%.
For `CCCOc1ccc(F)cc1-c1cc(C(=O)Nc2ccc(F)c(Cl)c2)[nH]n1`, the Potency is 39.8 µM (active).
As to `COc1ccc(CCNc2ncnc3sc(C(=O)N4CCCC4)c(C)c23)cc1OC`, the “activation (PINK1 increase)” value is -0.358%.
`COCc1c(C(=O)NC2CCCCC2)cnn1-c1nccc(-c2ccccc2OC)n1`: the “activation (PINK1 increase)” value was 0.512%.
On the same count and under the same terms, then `CN(c1ccc2nc3ccccc3c(=O)n2n1)C1CCCCC1`, with 0.372%; and `Cc1ccnc(SCC(=O)Nc2cccc(S(=O)(=O)N3CCOCC3)c2)n1`, with 1.18%.
On the same count and under the same terms, then `Cc1c(S(=O)(=O)O)oc2c1C(=O)C(=O)c1c-2ccc2c1CCCC2(C)C`, with -0.627%; and `O=C(CSc1nc2cc3c(cc2c(=O)n1CCC1=CCCCC1)OCO3)NCc1ccco1`, with 11.5%.
`COc1ccc2c(c1)CCc1cnc(-n3ncc(C(=O)NCCN4CCOCC4)c3C)nc1-2`: the “activation (PINK1 increase)” value was 1.37%.
On the same count and under the same terms, then `Cc1cccc2c3c(ccc12)C1=C(C(=O)C3=O)C(C)CO1` (configuration not stated), with 8.81%; and `CCOc1ccc2c(c1)cc(CN(C(=O)CC)C1CCCCC1)c1nnnn12`, with -2.48%; and `CCC1(C2CCN(Cc3cccnc3)CC2)NC(=O)N(CC2COc3ccccc3O2)C1=O` (configuration not stated), with -0.0745%.
On the same count and under the same terms, the same measure for `Cc1cc(C)c(S(=O)(=O)NCCCN2CCOCC2)cc1Br`: -1.42% [at 38.3 µM].
Take `CN(Cc1cccc2ncccc12)C(=O)c1cnn(-c2nccc(-c3ccccc3F)n2)c1C1CC1`: the “activation (PINK1 increase)” value was -0.707%.
The same measure, in the same setting: then `CN1CCN(/[N+]([O-])=N/Oc2ccc([N+](=O)[O-])cc2[N+](=O)[O-])CC1`, with -0.224%.
With `C=C[C@](C)(O)CCC1C(=C)CCC2[C@@](C)(CO)CCC[C@@]12C` (some centres not stated), the “activation (PINK1 increase)” value is 6.03%.
Turning to `COc1ccc2c(c1)CCc1cnc(-n3ncc(C(=O)NCc4cccnc4)c3C3CC3)nc1-2`, the “activation (PINK1 increase)” value was 0.559%.
In the case of `COc1ccc(C(=O)N2CCC3(CC2)CCN(c2ccccn2)CC3)cc1`, the “activation (PINK1 increase)” value is -0.552%.
The same measure, in the same setting: then `COc1ccc2oc(=O)c(-c3cn4c(n3)sc3cc(OC)ccc34)cc2c1`, with 2.47%.
The same measure, in the same setting: then `O=C(Nc1nnc(S(=O)(=O)N2CCCc3ccccc32)s1)c1cccc(F)c1`, with 2.55%.
Turning to `CC(C)Cc1cc(C(=O)Nc2cc(Br)ccc2O)no1`, the Potency is 44.7 µM (active).
On to `O=C1NC(CC(=O)N2CCC(n3c(C4CCC4)nc4cccnc43)CC2)c2ccccc21` (configuration not stated), for which the “activation (PINK1 increase)” value was -0.132%.
For `O=S(=O)(NCCCN1CCOCC1)c1ccc(F)c(Cl)c1`, the “activation (PINK1 increase)” value is 4.27%.
Same read-out and setting: then `CCOC(=O)c1c(NC(=O)c2ccc(S(=O)(=O)N(CC)CC)cc2)sc2c1CCCCC2`, with -1.12%.
In the case of `N#Cc1ccc[n+](CC(=O)c2ccc(O)c(O)c2)c1`, the “activation (PINK1 increase)” value is 0.262%.
For the compound `Cc1ccc(NC(=O)COC(=O)C2CC2)cc1S(=O)(=O)N1CCOCC1`, the “activation (PINK1 increase)” value was 0.894%.
For the compound `COC(=O)c1ccccc1-c1cc(C)cc2c1OC(CNC(=O)C1CCOC1)C2` (configuration not stated), the “activation (PINK1 increase)” value is -0.262%.
The same measure, in the same setting: the same measure for `CCC1CN(CCNC(=O)c2ccsc2)Cc2cc(OC)ccc2O1` (configuration not stated): -0.839%; for `CN(C)c1ccc(/C=N\Nc2ccc([N+](=O)[O-])cc2[N+](=O)[O-])cc1Cl`: 0.417%.
As to `OCC1CCCN(c2nc3cc4c(cc3cc2CNCc2cccs2)OCO4)C1` (configuration not stated), the “activation (PINK1 increase)” value was -0.93%.
As to `COc1ccc(F)c(CN2CCC3(CCC(CNC(=O)c4ccn(C)n4)O3)CC2)c1` (configuration not stated), the “activation (PINK1 increase)” value was -0.704%.
Take `CCCCN(C)c1nnc(NC(=O)Nc2ccc(Br)c(C)c2)s1`: the “activation (PINK1 increase)” value was 0.951%.
For `Cn1c(SCC(=O)Nc2cccc(O)c2)nnc1-c1ccc(S(=O)(=O)N2CCOCC2)cc1`, the Potency was 14.1 µM (active).
On to `COc1ccccc1-c1ccc(C(=O)N(C)C(C)c2ccon2)c(N2CCN(c3ccccc3F)CC2)n1` (configuration not stated), for which the “activation (PINK1 increase)” value was 1.15%.
In the case of `C=CCn1c(C)cc(C2=NNC(=NCC)SC2)c1C`, the “activation (PINK1 increase)” value was 0.36%.
On the same count and under the same terms, the same measure for `CC(C)N1C[C@@H](NCc2ccccc2O)C[C@H]1C(=O)N1CCN(c2cccc(C(F)(F)F)c2)CC1`: -0.16%.
Take `CCOC(=O)c1ccc(NC(=O)c2csc3c2CCCCC3)cc1`: the “activation (PINK1 increase)” value was 3.73%.
On to `Cc1ccc(C)c(NC(=S)NNC(=S)Nc2ccc(C(C)C)cc2)c1`, for which the Potency is 14.1 µM (active).
Regarding `O=C(CNc1cccc(S(=O)(=O)N2CCCCC2)c1)Nc1ccccc1F`, the “activation (PINK1 increase)” value is 0.781%.
On to `O=[N+]([O-])c1ccc(O)c(/C=N/Nc2ccccc2[N+](=O)[O-])c1`, for which the Potency is 20 µM (active).
Consider `COc1cccc(CN2CCC3(CC2)c2ccccc2[C@@H](NC(=O)c2ccccc2OC)[C@@H]3O)c1`, for which the “activation (PINK1 increase)” value was 2.04%.
On the same count and under the same terms, the same measure for `CC(C)Cc1cc(C(=O)NCCc2ccccc2)no1`: 0.759%; for `Cc1nc2cc(NC(=O)[C@@H]3C[C@@H](Sc4ccccn4)CN3Cc3ccccc3C)ccc2s1`: 0.376%; for `COc1ccc(/C=C/c2ccccn2)cc1OC`: 1.64%.
